In PubChem BioAssay AID1030 (National Center for Advancing Translational Sciences (NCATS), 2008):
Hit rate of the full screen: of about 220,000 compounds, about 16,000 (7.3%) were called active. About 25% were inconclusive and are not listed. Shown is part of a subset that was picked to be rich in actives. Values without a mark were called inactive. Calls follow the shape of the dose curve; as a rule, active = well fitted inhibition curve with a large enough effect (not every such curve was filed as active); inconclusive = small, poorly fitted or top-dose-only effect, or another doubt; inactive = no such curve, though single readings can be large or run the other way.

target: Aldehyde dehydrogenase 1A1 (Homo sapiens) (UniProt P00352); assay: qHTS Assay for Inhibitors of Aldehyde Dehydrogenase 1 (ALDH1A1); details: Purified ALDH1A1, NADH fluorescence, propionaldehyde substrate; series mostly up to 75.3 µM; activity, negative = inhibition: at the top concentration;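 as to activity, negative = inhibition: plate controls were no enzyme wells and a reference inhibitor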
Sequence (P00352 whole entry, looked up): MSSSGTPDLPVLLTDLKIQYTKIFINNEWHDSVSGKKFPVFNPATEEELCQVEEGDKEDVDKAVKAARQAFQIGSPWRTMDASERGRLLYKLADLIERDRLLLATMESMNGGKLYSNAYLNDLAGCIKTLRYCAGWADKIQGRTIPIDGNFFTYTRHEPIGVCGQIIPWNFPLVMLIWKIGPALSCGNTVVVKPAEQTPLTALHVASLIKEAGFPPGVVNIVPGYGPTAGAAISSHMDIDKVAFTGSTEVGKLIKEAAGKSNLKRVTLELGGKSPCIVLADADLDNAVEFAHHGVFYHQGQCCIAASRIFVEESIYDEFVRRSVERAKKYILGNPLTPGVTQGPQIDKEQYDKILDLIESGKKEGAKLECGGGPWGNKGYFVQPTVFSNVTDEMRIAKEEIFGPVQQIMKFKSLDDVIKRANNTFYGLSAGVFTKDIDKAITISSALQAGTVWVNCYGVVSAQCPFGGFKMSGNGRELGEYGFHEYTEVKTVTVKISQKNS
Potency is read from the fitted curve at half-maximal effect.

Structure (SMILES)	activity, negative = inhibition	Potency
COc1ccc(NC(=O)c2cc3nc(-c4ccccc4)cc(C)n3n2)cc1OC	-1.11%	–
CCN(CC)C(=O)N(CC)Cc1ccccc1	5.52%	–
COC(=O)CCCC1=CC2=CC(=O)C(C)(OC(=O)c3cccs3)C(=O)C2=CN1CC1CC1 (centres undefined)	-4.48% [at 13.5 µM]	–
CCOC(=O)c1ccc(Nc2cc(C)nc3nc(C)nn23)cc1	-2.8%	–
Cc1c(N=Nc2ccc(N(C)C)cc2)c(=O)n(-c2ccccc2)n1C	-13.2%	–
O=C(CCC(=O)c1cccs1)NC1CCCCCC1	-13.8%	–
CCOC(=O)C1CCN(C(=O)c2ccccc2N(C)S(=O)(=O)c2ccccc2)CC1	5.9%	–
CCOC(=O)c1cc(C)nc(S(C)(=O)=O)c1C#N	1.72%	–
O=C1c2ccccc2C(=O)N1CCC(O)C[N+](=O)[O-] (centres undefined)	–	22.4 µM (active)
CN(C(=O)CSc1nnc(Nc2ccccc2)s1)C1CCS(=O)(=O)C1 (centres undefined)	-0.527%	–
S=C(NCc1cccnc1)Nc1ccc(Cl)cc1Cl	-4.79%	–
CCNC(=O)CN(c1ccc(C)cc1)S(=O)(=O)c1ccc(SC)cc1	–	11.2 µM (active)
CCC(C)(C)NC(=O)C(c1cccc(OC)c1OC)N(CC(C)C)C(=O)CCC(=O)Nc1cc(C)on1 (centres undefined)	2.89%	–
Cc1ccccc1OCCC(=O)OCC(=O)NC(C)c1ccccc1 (centres undefined)	4.27%	–
CN(Cc1cccc2ncccc12)C(=O)CC1C(=O)NCCN1Cc1ccc(F)cc1 (centres undefined)	-10%	–
CCc1ccccc1N1C(=O)C2C3CC(=O)C(c4ccccc43)C2C1=O (centres undefined)	2.8%	–
CC1CCCCN1C(=S)NCc1ccccc1 (centres undefined)	-0.534%	–
COC(=O)C1=C(C(=O)OC)[C@@H]2N(C)c3ccccc3[C@@]23C[C@@H](C(=O)OC)N(S(=O)(=O)c2ccc(Br)cc2)C3=N1	6.9% [at 13.5 µM]	–
COC(=O)C1=C(C)OC(N)=C(C#N)C1c1cc(OC)ccc1OC (centres undefined)	3.09%	–
CCOc1ccc(NC(=O)CN(C)CC(=O)NC(C)c2ccccc2)cc1OCC (centres undefined)	-0.197%	–
O=C(Cn1ncc(N2CCCC2)c(Br)c1=O)c1ccc(Cl)cc1	1.58%	–
Cc1ccccc1Nc1nc(N)nc(CSc2ccccc2)n1	0.815%	–
CCOC(=O)Nc1ccccc1N1C(=O)c2ccccc2C1=O	10.7%	–
COc1ccc(OC)c(/C=N/NC(=O)CSc2nnc(C)n2-c2ccccc2)c1	-10.8%	–
COc1ccc(CCNC(=O)COC(=O)/C=C/c2cccs2)cc1OC	4.49%	–
CCCn1c(N)c(C(=O)CSc2nnc(-c3cccnc3)n2-c2ccc(C)cc2C)c(=O)[nH]c1=O	-1%	–

Structure (SMILES)	activity, negative = inhibition	Potency
Clc1ccc(CSc2nnc3c(n2)[nH]c2ccccc23)cc1	7.53%	–
CONc1nc2nonc2nc1NOC	-2.85%	–
CCCC(c1nnnn1C(C)(C)C)N1CCN(Cc2ccccc2)CC1 (centres undefined)	-2.73%	–
CC(C)CC(=O)NC(=S)Nc1cc(C(=O)O)ccc1Cl	10.3%	–
C=CCNC(=S)NNC(=O)c1cc(Cl)ccc1OC	8.59%	–
C/C(=C\C(=O)c1ccc(Br)cc1)N1CCCCC1	–	25.1 µM (active)
CC(CNc1ccc([N+](=O)[O-])c2cccnc12)Nc1c([N+](=O)[O-])cc(C(F)(F)F)cc1[N+](=O)[O-] (centres undefined)	-0.123%	–
c1ccc(COc2ccccc2CNCc2cccnc2)cc1	–	17.8 µM (active)
Cc1cccnc1NC(=O)CSc1nnc(COc2ccc(C(C)C)cc2)n1C	9.2%	–
C/C(=N/Nc1ccc(Cl)cc1)c1cnnc(-c2ccccc2)n1	–	inactive
O=C(CC1SC(=Nc2ccccc2)N(Cc2ccccn2)C1=O)Nc1cccc(Cl)c1 (centres undefined)	–	20 µM (active)
CCOc1ccc(NC(=O)CC2C(=O)N(c3ccccc3)C(=O)N2CCOC)cc1 (centres undefined)	–	15.8 µM (active)
Cc1ccc(SCC(=O)Nc2ncc(C)s2)cc1	10.3%	–
O=[N+]([O-])c1ccc(NCCCN2CCOCC2)c(Cl)c1	20.4%	–
Cc1cc(N2CCN(C)CC2)nc2ccc(NC(=S)N3CCOCC3)cc12	0.325%	–
Cc1cccc(NC(=O)c2sc3nc4c(c(-c5ccco5)c3c2N)CCC4)c1	–	12.6 µM (active)
Cc1ccc(-n2c(C)cc(C(=O)CSc3nnc4ccccn34)c2C)cc1	8.95%	–
O=C(Nc1ccc2c(c1)OCO2)c1sc2cc(Cl)ccc2c1Cl	1.01%	–
CC(OC(=O)c1ccccc1N1C(=O)C2C3CCC(C3)C2C1=O)C(=O)c1ccccc1 (centres undefined)	20.1%	–
CCOc1ccccc1C(=O)NCCCn1ccnc1	-1.75%	–
CN(CC(=O)N1CCN(c2ccccc2)CC1)S(=O)(=O)c1cccs1	7.8%	–
N#Cc1c(N)nc2c(c1N)CC(C(F)(F)F)O2 (centres undefined)	-6%	–
CCOC(=O)CCC(=O)OCC(=O)NC(C)C1CC2CCC1C2 (centres undefined)	–	15.8 µM (active)
CC(=O)[C@H](C(c1ccccc1)N1CCOCC1)N1CCOCC1 (some centres undefined)	-3.8% [at 13.5 µM]	–
O=c1cc(N2CCCCC2)c(-c2ccccc2)nn1Cc1cccc(F)c1	-6.56%	–
Cc1cccc(NC(=O)CSC(N)=O)c1C	–	7.08 µM (active)

Structure (SMILES)	activity, negative = inhibition	Potency
Cc1ccc(CSCC(N)C(=O)O)cc1 (centres undefined)	–	31.6 µM (active)
Cc1ncn(C23CC4CC(CC(O)(C4)C2)C3)n1	4.89%	–
CCn1c(CSc2nc(C)cc(C)n2)nnc1SCC(N)=O	-4.65%	–
O=S(=O)(c1cccs1)N1CCN(Cc2ccccc2)CC1	-10.3%	–
O=C(CNC(=O)c1cc(=O)[nH]c2ccccc12)Nc1ccc(F)c(F)c1	-11.6%	–
COc1cccc(NC(=O)c2ccc(Cn3cc([N+](=O)[O-])cn3)o2)c1	–	14.1 µM (active)
O=C(O)c1ccc(NC(=O)c2cn(-c3ccccc3)nc2-c2ccc(Cl)cc2)cc1	1.24%	–
COc1ccc(N2C(=O)C(CC(=O)Nc3ccccc3)N(Cc3ccc(OC)c(OC)c3)C2=O)cc1 (centres undefined)	2.78%	–
CCc1nnc(NC(=O)c2sc3nc(C)cc(COC)c3c2N)s1	-6.62%	–
O=C(O)c1ccccc1-c1ccccc1C(=O)NCc1cccnc1	-2.71%	–
Cc1ccc(Oc2cc(NC(=O)CCCn3nc(C)c([N+](=O)[O-])c3C)cc([N+](=O)[O-])c2)cc1	-9.52%	–
CCOc1ccc(-n2c(O)c(/C=N/Nc3nc(C)cc(C)n3)c3ccccc3c2=O)cc1	–	5.01 µM (active)
O=C(Cn1c(=S)nc2ccccn21)N1CCc2ccccc2C1	-9.63%	–
O=C(CN(Cc1ccccc1)C(=O)c1ccc2c(c1)OCCO2)NCc1ccc2c(c1)OCO2	–	0.631 µM (active)
COc1ccc(NC(=O)CN2CCN(S(=O)(=O)c3ccc(F)cc3)CC2)cc1Cl	-1.89%	–
CCOC(=O)c1sc(NC(=O)CSc2ncccn2)c(C#N)c1C	–	28.2 µM (active)
CC(C)(C)c1ccc(/C=C2\SC(=O)N=C2N)cc1	8.52%	–
CCOCC(=O)Nc1cc(OC)c(Cl)cc1OC	-7.89%	–
Cc1ccc(SCC(=O)NC(=O)NCc2ccco2)c(C)c1	–	22.4 µM (active)
Cc1noc(C)c1S(=O)(=O)N(C)Cc1ccccc1	0.615%	–
Cc1ccc(Cl)cc1NC(=O)c1ccccn1	3.34%	–
CCOC(=O)c1c(NC(C)=O)sc2c(O)c(Br)ccc12	-12.2%	–
CCCCNC(=O)CCNC(=O)c1ccc(C(C)(C)C)cc1	-13.2%	–
Cc1ccc(C(=O)CSc2nc3ccccc3c(=O)n2N)o1	–	28.2 µM (active)
COc1ccc(CC(NC(C)=O)C(=O)NC2CCN(C(=O)c3ccc(OC)c(OC)c3)CC2)cc1OC (centres undefined)	4.43%	–
Nc1[nH][nH]c(=O)c1N=Nc1ccc2c(c1)OCO2	1.87%	–

Structure (SMILES)	activity, negative = inhibition	Potency
COc1cc(/C=C2/C(=O)ON=C2C)ccc1OCc1cccc(F)c1	–	10 µM (active)
CCc1c(C)sc(NC(=O)OC)c1C(=O)N1CCOCC1	0.994%	–
O=C(c1ccc(F)cc1)C1CCN(Cc2cn[nH]c2-c2ccccc2)CC1	-3.53%	–
CN(Cc1cccs1)C(=O)Cc1c[nH]c2ccccc12	3.39%	–
CN(C)/C=C(/C(=O)c1ccccc1Cl)S(C)(=O)=O	10.3%	–
Cc1ccc(S(=O)(=O)NCCSc2ccccc2)cc1[N+](=O)[O-]	–	7.08 µM (active)
N#Cc1c(/N=C/N2CCCC2)oc(-c2ccccc2)c1-c1ccccc1	–	7.94 µM (active)
O=C(/C=C/c1ccc(Cl)cc1)Nc1ccc(S(=O)(=O)Nc2ncccn2)cc1	1.56%	–
CCOc1ccc(N2C(=O)/C(=C/c3ccc(C)o3)N(C)C2=S)cc1	–	7.94 µM (active)
Cn1c(-c2ccccc2)c[n+]2c1CCCCC2	9.53%	–
O=C(NC(=S)Nc1cc(C(F)(F)F)ccc1N1CCOCC1)c1ccc(-c2cccc(Cl)c2)o1	-8.4%	–
Cc1ccc(NC(=S)NC2CCCC2)cc1	0.313%	–
CCOC(=O)Cn1c(N)c(C(=O)OC)sc1=S	-2.62%	–
CCC1(CC)Cc2ccccc2-c2nc3ccccc3c(=O)n21	–	15.8 µM (active)
CC(C)[C@@H]1NC(=O)c2cc([N+](=O)[O-])cc(I)c2NCCC[C@@H](C(=O)NC(CC(=O)O)C(N)=O)NC(=O)[C@H](CO)NC1=O (some centres undefined)	3.65%	–
O=[N+]([O-])c1ccccc1SNc1ccccn1	–	20 µM (active)
CC(=O)Cn1ncc(N2CCOCC2)c(Br)c1=O	3.21%	–
COc1ccccc1NC(=O)c1ccc(C)s1	-4.02%	–
C/C(=N\OCC(=O)Nc1ccc(Br)cc1)c1cccs1	3%	–
CCOC(=O)CNC(=O)N1c2ccccc2Sc2ccccc21	8.51%	–
C/C(=N/NC(=O)C1COc2ccccc2O1)c1ccco1 (centres undefined)	6.2%	–
NC(=O)c1ccccc1N(Cc1ccccc1)S(=O)(=O)c1ccccc1	3.35%	–
CCCN(CC(=O)Nc1ccc(OC)c(OC)c1)CC(=O)Nc1ccc(F)c(F)c1F	-1.85%	–
Cc1ccnc2nc(C(=O)OCC(=O)N(CC(C)C)CC(C)C)nn12	-1.78%	–
CC1CCCN(CC(O)COc2ccc3c(c2)OCO3)C1 (centres undefined)	-0.13%	–
CCCCNc1nc2c(c(=O)n(C)c(=O)n2C)n1Cc1cccc(OC)c1	3.24%	–
